Screens: PubChem BioAssay, The Scripps Research Institute Molecular Screening Center
ssDAF-12 act: activators of S. stercoralis DAF-12 nuclear receptor. hit rate 1% among 370,000. HEK293 ssDAF-12/GRIP1 lit1-tk-luc reporter, luminescence; % of 3 µM dafachronic acid response. activation, % at 6.8 µM. AID 652126;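 active = activation above the mean over all tested compounds plus 3 SD, cut at about 0.9% in these data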
hcDAF-12 act: activates DAF-12 receptor from parasite H. contortus | hit rate 1.4% among 370,000 | AID 652067 | activation, % at 6.8 µM | HEK293 hcDAF-12 lit1-tk-luc reporter, luminescence; 0% DMSO, 100% Δ7-dafachronic acid;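 active = activation above the mean of all tested compounds plus 3 SD, cut at about 5.5% in these data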
DAX1 inh-1: NR0B1 (DAX1) inhibition; hit rate 0.99% among 340,000; HEK293 Gal4-DAX1 luciferase reporter, luminescence; inhibition, % at 6.75 µM; P51843;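 active = inhibition above the mean over all tested compounds plus 3 SD, cut at about 4.2% in these data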;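 note: inhibition shows as a rise in luminescence from relieved DAX1 repression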
Target sequence (P51843 207-470 limits assumed): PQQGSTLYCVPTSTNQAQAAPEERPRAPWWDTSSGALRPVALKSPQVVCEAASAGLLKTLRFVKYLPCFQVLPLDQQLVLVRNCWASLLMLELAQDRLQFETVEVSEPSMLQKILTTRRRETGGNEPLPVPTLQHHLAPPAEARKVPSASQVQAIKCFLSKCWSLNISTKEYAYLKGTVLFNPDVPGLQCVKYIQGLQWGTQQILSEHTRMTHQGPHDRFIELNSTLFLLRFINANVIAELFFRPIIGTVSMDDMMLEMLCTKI
hgDAF12 agonist: hgDAF-12 agonism, primary luciferase screen; HEK293 GAL4-hgDAF12 UAS-luciferase reporter, agonist luminescence; normalized to butyrate control; activation, % at 6.8 µM; hit rate 1.8% among 370,000; AID 687014;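 active = activation above a cutoff set at the mean of all screened compounds plus 3 SD, cut at about 10% in these data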
DAX1 inh-2: DAX1 (NR0B1) inhibition, primary screen. hit rate 1.1% among 370,000. inhibition, % at 6.8 µM. HEK293T StAR-luciferase reporter, SF-1/DAX-1 repression relief;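 active = inhibition above the mean over all tested compounds plus 3 SD, cut at about 3.6% in these data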;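 note: higher inhibition means more luminescence from relief of DAX-1 repression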
LXR ag: counter-screen for hcDAF-12 agonists: agonists of human LXR-beta; shares compounds with hcDAF-12 act; AID 743027; activation, % at 6.8 µM; 3,400 tested, under 10 active; HEK293 Gal4-LXR tk-luc reporter, luminescence, 24 h; normalized: DMSO 0%, positive control 100%;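 active = mean percent activation of the reporter above a cutoff set as the average over tested compounds plus their standard deviation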
hcDAF12 ag: hcDAF-12 agonism, confirmation assay | shares compounds with hcDAF-12 act | HEK293 hcDAF-12 lit1-tk-luc reporter, luminescence; % of Δ7-dafachronic acid response | activation, % at 6.8 µM | hit rate 61% among 3,400 | AID 743032;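 active = mean activation across triplicate tests above the threshold derived from the earlier primary screen, cut at about 5.5% in these data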
A number is an active result; – = inactive; · = not tested or not shown. Most compounds without a hit are left out; they make up all but 4.1% or so of the library.

SMILES	ssDAF-12 act	hcDAF-12 act	DAX1 inh-1	hgDAF12 agonist	DAX1 inh-2	LXR ag	hcDAF12 ag
Cc1ccc(C2c3[nH]c4ccccc4c3C[C@H]3C(=O)N(c4ccccc4C(=O)N4CCC(C(=O)O)CC4)C(=O)N23)cc1 (stereo partly specified)	–	9.6	–	–	–	–	–
COc1ccc(-c2cc(-c3ccccc3O)[nH]n2)cc1	4.4	20	–	22	3.7	–	23
Cc1cccc(C)c1NC(=O)CSc1nnc(C2CCCCC2)o1	–	–	–	–	–	·	·
Cc1ccc(NC(=O)c2ccc(NCCN)c([N+](=O)[O-])c2)cc1	–	7.1	–	–	–	–	–
COc1cccc2c1C(=O)c1c(O)c3c(c(O)c1C2=O)C[C@@](O)(C(=O)CO)C[C@@H]3OC1CC(N)C(O)C(C)O1 (stereo partly specified)	7.3	11	–	–	–	–	–
COc1cccc(C2c3[nH]c4ccccc4c3C[C@H]3C(=O)N(c4ccccc4C(=O)N4CCCC4C(=O)O)C(=O)N23)c1 (stereo partly specified)	–	12.3	–	–	–	–	–
CC(C)=CCC/C(C)=C/CNC(=O)C[C@H]1C[C@H](C(=O)N2CCCCC2)[C@@]2(C)c3[nH]c4cc(CCC(=O)N(C)C)ccc4c3CCN2C1=O	·	·	–	·	·	·	·
O=c1nc2s/c(=C\c3ccc(-c4ccccc4[N+](=O)[O-])o3)c(=O)n2nc1-c1ccccc1	–	6.9	–	–	–	–	–
O=C(Nc1ccc2c(c1)OCO2)Nc1cnccn1	–	–	–	–	–	·	·
Nc1ccn([C@@H]2O[C@H](CNCc3cnc(N4CCOCC4)s3)[C@@H](O)[C@H]2O)c(=O)n1	–	–	–	–	–	·	·
CCn1nc2cc(C(=O)NCCc3cccs3)ccc2c1OC	–	8.1	4.6	–	–	–	5.7
COC(=O)C1CN(CCO)CCS(=O)(=O)N1Cc1cn(Cc2cccc(Cl)c2)nn1 (stereo unspecified)	–	–	·	–	–	·	·
c1ccc(Cn2c(SCC3CCC3)nnc2-c2cccnc2)cc1	–	–	·	–	–	·	·
COCCCNC(=O)CCC(=O)NNc1nc2ccccc2c2nc(C)nn12	–	7.2	–	–	–	–	–
O=S1(=O)CC2c3ccccc3CN2CN1Cc1ccccc1 (stereo unspecified)	–	–	·	–	–	·	·
Cc1ccc(C2C3=C(CC(C)(C)CC3=O)NC3=C2C(=O)c2ccccc23)cc1 (stereo unspecified)	–	–	–	–	–	·	·
Cc1ccc(-c2nnn3c2nc(NC(C)C)c2ccccc23)cc1	–	6.8	–	–	–	–	–
CN(c1ccccc1)c1ccc(/C=N/N2CCOCC2)cc1	–	7.0	5.8	11	–	–	5.9
COC(=O)[C@]12C[C@H](CC(=O)NCc3ccc(C)o3)C(=O)N(CCc3ccc(OC)c(OC)c3)C1=C[C@H](C1CCCC1)O[C@@H]2C	–	–	·	–	–	·	·
C[C@H](O)[C@@H]1CN2CCc3c([nH]c4c(-c5ccc6c(c5)OCO6)cccc34)[C@@H]2C[C@@H]1N(C)C(=O)Nc1ccccc1	–	–	·	–	–	·	·
COc1ccc(-n2c(SCC(=O)NCC3CCCO3)nc3c([nH]c4ccccc43)c2=O)cc1 (stereo unspecified)	–	7.3	–	–	–	–	–
Cc1ccn2c(CN3CCOCC3)c(-c3ccccc3)nc2c1	–	–	–	–	–	·	·
CCc1ccc(C2c3[nH]c4ccccc4c3CCN2C(=O)c2cc[n+]([O-])cc2)cc1 (stereo unspecified)	–	–	–	–	–	·	·
CCOC(=O)c1ccc2c(c1)NCc1cccc(OC)c1O2	1.1	6.6	–	13.0	–	–	7.9
COCCn1c(SC(C)C(=O)NCC2CCCO2)nc2sc3c(c2c1=O)CCC3 (stereo unspecified)	–	–	–	–	–	·	·
SMILES	ssDAF-12 act	hcDAF-12 act	DAX1 inh-1	hgDAF12 agonist	DAX1 inh-2	LXR ag	hcDAF12 ag
Cc1nnc(NC(=O)c2ccc(-c3ccc(Cl)cc3)o2)s1	–	–	–	–	–	·	·
Cc1cc(C)n(-c2ccc(C(=O)Nc3cccnc3Cl)cc2)n1	–	–	–	–	–	·	·
CSc1nc2ccc(S(=O)(=O)N3CCCCC3)cc2s1	–	–	–	–	–	·	·
CC(=O)N/N=c1\sc2ccccc2n1C	–	–	–	–	–	·	·
N#C/C(=C\c1cn(-c2ccccc2)nc1-c1cc2ccccc2o1)c1nc2ccccc2[nH]1	–	6.6	–	–	–	–	–
O=C(Cn1cc(SCc2ccccc2Cl)c2ccccc21)N1CCOCC1	–	11	–	–	–	–	–
Cc1ccc(NC(=S)Nc2ccccn2)c(C)c1	–	7.2	–	–	–	–	8.7
CCCCc1c(-c2ccccc2OC)ncn1Cc1cccc(C)c1	–	–	·	–	–	·	·
O=C(Nc1nc2c(s1)CCCC2)c1cccs1	–	9.5	–	–	–	–	6.1
Cc1cccc2sc(NS(=O)(=O)c3ccccc3)nc12	–	12	–	–	–	–	–
O=C(CNC(=O)c1ccccc1F)OCc1nc2ccccc2s1	–	–	–	–	–	·	·
OCc1cc(Br)ccc1OCc1nc2ccccc2s1	·	·	–	·	·	·	·
COc1ccc(/C=C2\Oc3ccccc3C2=O)cc1	–	7.2	–	10	–	–	–
Cc1ccc(C(=O)NC(=S)Nc2c(C)ccc3nsnc23)cc1	1.6	7.6	–	–	–	–	–
COc1cc(C(=O)N2CCC(N3CCN(C)CC3)CC2)ccc1Nc1ncc2c(n1)N(C)c1ccccc1C(=O)N2C	–	6.8	·	–	3.7	–	6.4
NNc1nc2ccc(F)cc2s1	–	10.0	–	–	–	–	–
COc1ccc(OCc2cc(C(=O)N(C)Cc3nnc(C)o3)no2)c(Cl)c1	–	6.6	–	–	–	–	–
Cc1cc2ccccc2n1CCNC(=O)c1ccc(S(=O)(=O)N2CCCCC2)cc1	–	7.5	–	–	–	–	–
COCC(=O)N(C)C[C@@H]1Oc2ncc(Br)cc2C(=O)N([C@@H](C)CO)C[C@H]1C	–	–	–	–	–	·	·
O=C1NC(=S)NC1=Cc1ccc(Cl)cc1Cl	–	–	–	–	–	·	·
O=C(CSc1ncc(-c2ccccc2)n1C1CCCC1)N1CCc2ccccc21	–	7.4	–	–	–	–	–
COc1ccc(C(=O)Cc2ccccc2C(=O)O)cc1	–	–	–	–	–	·	·
COC(=O)N1CCC[C@H]1c1cccc2[nH]cc(C)c12	–	–	·	–	–	·	·
O=C(O)[C@@H]1CCCN1C(=O)c1ccccc1N1C(=O)[C@@H]2Cc3c([nH]c4ccccc34)C(c3cccc(Cl)c3)N2C1=O (stereo partly specified)	–	8.8	–	–	–	–	–
c1ccc2c(c1)ncc1cccn12	1.5	6.7	–	–	–	–	–
Oc1ccccc1C1NN=C(c2ccccc2)S1 (stereo unspecified)	4.2	20	–	16	4.1	–	16
N/C(=N\NC(=O)Nc1ccccc1)c1ccccn1	–	7.7	·	–	–	–	–
Cc1cc(-c2ccc(Cl)cc2)c(C#N)c(N)n1	–	6.7	–	–	–	–	–
COc1ccc(CCNC(=O)c2ccc3ccccc3n2)cc1	–	7.2	–	11	–	–	–
